Assay [1] addresses Androgen receptor (Homo sapiens) (UniProt P10275). Description: ATG_AR_TRANS: Attagene TRANS-FACTORIAL HepG2 Assay for human Androgen Receptor (AR) (AID 2282973). To be noted: HepG2 Attagene TRANS-FACTORIAL AR reporter transcription. The essentials:
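Transcriptional activity of an exogenous AR–Gal4 fusion read as GAL4-UAS reporter transcript levels in transfected human HepG2 cells after 24 h dosing. Detection via RT-PCR, 6-FAM labelling, HpaI digest and capillary electrophoresis; increase over DMSO baseline.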

Assay [2] is described as follows: Tanguay_ZF_120hpf_MUSC: Oregon State University Tanguay Lab 120 Hour Post-fertilization zebrafish Assay for Muscle Malformation (AID 2284401; active = hit-call score of the fitted dose curve at least 0.9, where 1 is the maximum; inactive = score below 0.9). The essentials:
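Dechorionated Tropical 5D wild-type zebrafish embryos exposed statically from 6 to 120 hpf at 28C, one per well, in 0.64% DMSO. Muscle malformation scored present/absent by brightfield microscopy at 120 hpf, fitted against DMSO.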

The target in assay [3] is rat Monoamine Oxidase, MAO-B, Central (MAOBC), Maob (gene 25750) (UniProt P19643). Briefly: NVS_ENZ_rMAOBC: NovaScreen (NVS) Enzymatic Assay for rat Monoamine Oxidase, MAO-B, Central (MAOBC) (AID 2283238). The essentials: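 Rat brain tissue extract served as the cell-free MAO-B source; enzyme activity was read by scintillation counting 1.17 hours after compound addition. Loss of signal versus DMSO baseline was fitted; primary single-concentration screen at 25 uM, follow-up concentration-response up to 50 uM.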

In assay [4] the target is Voltage-dependent N-type calcium channel subunit alpha-1B (Rattus norvegicus) (UniProt Q02294). Briefly: NVS_IC_rCaChN: NovaScreen (NVS) Ion Channel Assay for rat Calcium Channel, Type N (CaChN) (AID 2283317).
Assay [5] can be described thus: ATG_M_32_XSP2: Attagene TRANS-FACTORIAL Multi-Species (XSP2) HepG2 Assay for M19 Transcription Factor (Internal Marker) (AID 2283826). The essentials:
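Read-out: reporter mRNA quantified by RT-PCR, FAM labeling, HpaI digestion and capillary electrophoresis, 24 h after dosing transfected HepG2 cells. Medium carried 3 nM 6-alpha-fluorotestosterone plus 1.5 nM norgestrel; gain of signal fitted against DMSO.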

Assay [6] relates to rat Monoamine Oxidase, MAO-A, Central (MAOAC), gene 29253. Briefly: NVS_ENZ_rMAOAC: NovaScreen (NVS) Enzymatic Assay for rat Monoamine Oxidase, MAO-A, Central (MAOAC) (AID 2283243).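 Also: potency refers to inhibition seen as signal drop below DMSO baseline.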 The essentials:
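Rat brain tissue extract used as enzyme source in a cell-free radiometric assay, read by scintillation counting 1.5 hours after dosing. Loss of signal relative to DMSO baseline scored; primary screen at 25 uM in duplicate, actives followed up in concentration series.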

Assay [7] concerns the target human Neonicotinoid receptor (NNR), CHRNA2 (gene 1135) (UniProt Q15822). Briefly: NVS_LGIC_hNNR_NBungSens: NovaScreen (NVS) Ligand-Gated Ion Channel Assay for human Neonicotinoid receptor (NNR) (AID 2283313). In outline:
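Radioligand displacement on human neuroblastoma membranes, 2 h, filter-based scintillation counting. Primary screen in duplicate at 25 uM; chemicals passing threshold (e.g. 30% inhibition) run singleton concentration-response to 50 uM; loss of binding fitted versus DMSO.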

The target in assay [8] is rat Oxytocin Receptor (OXT), Oxtr (gene 25342) (UniProt P70536). Briefly: NVS_GPCR_rOXT: NovaScreen (NVS) G Protein-Coupled Receptor Assay for rat Oxytocin Receptor (OXT) (AID 2283330). The essentials: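 Radioligand displacement on rat uterine membranes, 1 h incubation, filter-based scintillation counting. Chemicals were screened in duplicate at 25 uM, and those passing threshold were retested in concentration-response up to 50 uM. Loss of binding was fitted versus DMSO.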

For assay [9], the target named is Norway rat Vesicular Monoamine Transporter (VMAT2), neurotransmitter transporter, Slc18a2 (gene 25549) (UniProt Q01827). Briefly: NVS_TR_rVMAT2: NovaScreen (NVS) Transporter Assay for Norway rat Vesicular Monoamine Transporter (VMAT2), neurotransmitter transporter (AID 2283376).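 Also: actives lower the bound radioligand signal below the DMSO level.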 In outline: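 Rat forebrain tissue preparation used in a cell-free radioligand binding format; displacement read by filter-based scintillation counting 1 hour after dosing. Primary screen in duplicate at 25 uM, actives then run in concentration series; loss of signal versus DMSO baseline.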

Assay [10] has as its target bovine Gamma-Aminobutyric Acid Type A Receptor BDZ, alpha 1 site (GABARa1), GABRA1 (gene 780973) (UniProt P08219). Briefly: NVS_LGIC_bGABARa1: NovaScreen (NVS) Ligand-Gated Ion Channel Assay for bovine Gamma-Aminobutyric Acid Type A Receptor BDZ, alpha 1 site (GABARa1) (AID 2283321). The essentials:
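Radioligand competition binding on bovine cortical membranes, 0.75 h, filter-based scintillation counting. Primary single concentration 25 uM in duplicate; actives rerun in concentration-response to 50 uM max. Loss of signal fitted versus DMSO.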

Assay [11] addresses Bile acid receptor (Homo sapiens) (UniProt Q96RI1). Description: NVS_NR_hFXR_Agonist: NovaScreen (NVS) Nuclear Receptor Binding Assay for human Farnesoid X Receptor Agonism (FXR) (AID 2283347). In outline: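 Cell-free TR-FRET binding assay with extracted human FXR protein, agonist format, read 1 h after dosing. Primary screen at 25 uM single concentration in duplicate, actives retested in concentration series; gain of signal versus DMSO.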

Records with an inconclusive call do not appear. The source made the active and inactive calls. The calls were made as follows, unless noted: active = hit-call score of the fitted dose curve at least 0.9, where 1 is the maximum; inconclusive = response in the unintended direction; inactive = score below 0.9.

One may read the AC50 as the midpoint of the concentration-response curve, whichever way the signal moves.

Norway rat Vesicular Monoamine Transporter (VMAT2), neurotransmitter transporter, Slc18a2 (gene 25549), sequence (Q01827 whole entry, looked up): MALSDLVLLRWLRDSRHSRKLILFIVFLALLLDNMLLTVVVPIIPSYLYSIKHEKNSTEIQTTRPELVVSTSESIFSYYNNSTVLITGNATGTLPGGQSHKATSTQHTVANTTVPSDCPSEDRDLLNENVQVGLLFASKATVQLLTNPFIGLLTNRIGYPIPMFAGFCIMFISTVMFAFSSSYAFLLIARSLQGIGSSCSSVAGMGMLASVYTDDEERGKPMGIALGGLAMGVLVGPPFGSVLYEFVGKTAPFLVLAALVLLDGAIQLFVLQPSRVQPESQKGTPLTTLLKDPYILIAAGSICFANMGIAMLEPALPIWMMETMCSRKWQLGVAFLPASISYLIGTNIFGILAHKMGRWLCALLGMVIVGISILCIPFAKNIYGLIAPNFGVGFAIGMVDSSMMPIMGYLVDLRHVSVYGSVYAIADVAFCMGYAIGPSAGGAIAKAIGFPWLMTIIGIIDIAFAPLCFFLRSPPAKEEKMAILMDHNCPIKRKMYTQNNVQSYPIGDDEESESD
Androgen receptor (Homo sapiens), sequence (P10275 whole entry, looked up, the tested form may be a part): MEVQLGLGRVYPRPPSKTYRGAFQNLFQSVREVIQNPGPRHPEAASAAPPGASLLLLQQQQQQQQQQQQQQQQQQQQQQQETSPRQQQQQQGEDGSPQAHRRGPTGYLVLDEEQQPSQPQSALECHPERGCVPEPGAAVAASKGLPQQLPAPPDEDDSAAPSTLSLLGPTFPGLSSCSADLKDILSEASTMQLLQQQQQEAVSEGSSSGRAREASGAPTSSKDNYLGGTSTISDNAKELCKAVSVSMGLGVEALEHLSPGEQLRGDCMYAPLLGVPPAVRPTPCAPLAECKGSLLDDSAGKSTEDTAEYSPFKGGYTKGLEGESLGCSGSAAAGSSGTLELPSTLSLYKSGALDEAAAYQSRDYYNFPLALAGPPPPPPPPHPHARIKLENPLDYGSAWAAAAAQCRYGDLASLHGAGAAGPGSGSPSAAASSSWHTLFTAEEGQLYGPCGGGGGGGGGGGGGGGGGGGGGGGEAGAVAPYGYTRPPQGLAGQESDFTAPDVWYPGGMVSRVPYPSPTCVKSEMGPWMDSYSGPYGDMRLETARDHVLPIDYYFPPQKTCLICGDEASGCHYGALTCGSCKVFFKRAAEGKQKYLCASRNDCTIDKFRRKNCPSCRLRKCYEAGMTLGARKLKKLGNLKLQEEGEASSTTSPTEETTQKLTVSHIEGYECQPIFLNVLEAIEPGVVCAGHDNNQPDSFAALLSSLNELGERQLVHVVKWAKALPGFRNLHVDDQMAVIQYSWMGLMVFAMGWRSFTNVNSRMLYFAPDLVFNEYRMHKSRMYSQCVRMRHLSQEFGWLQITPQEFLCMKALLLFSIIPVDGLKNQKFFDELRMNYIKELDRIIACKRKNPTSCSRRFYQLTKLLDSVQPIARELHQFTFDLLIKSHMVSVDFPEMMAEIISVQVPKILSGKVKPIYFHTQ
rat Oxytocin Receptor (OXT), Oxtr (gene 25342), sequence (P70536 whole entry, looked up): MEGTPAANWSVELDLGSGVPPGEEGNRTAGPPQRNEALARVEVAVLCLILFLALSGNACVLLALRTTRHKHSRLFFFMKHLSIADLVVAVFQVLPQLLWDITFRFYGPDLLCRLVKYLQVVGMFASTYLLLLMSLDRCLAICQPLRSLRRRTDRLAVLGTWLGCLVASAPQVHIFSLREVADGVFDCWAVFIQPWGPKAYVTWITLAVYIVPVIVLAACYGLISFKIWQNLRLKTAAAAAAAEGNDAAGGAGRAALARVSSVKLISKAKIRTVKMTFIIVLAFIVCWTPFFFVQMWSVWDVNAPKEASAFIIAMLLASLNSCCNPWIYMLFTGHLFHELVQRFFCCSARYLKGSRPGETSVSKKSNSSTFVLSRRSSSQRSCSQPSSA
human Neonicotinoid receptor (NNR), CHRNA2 (gene 1135), sequence (Q15822 whole entry, looked up): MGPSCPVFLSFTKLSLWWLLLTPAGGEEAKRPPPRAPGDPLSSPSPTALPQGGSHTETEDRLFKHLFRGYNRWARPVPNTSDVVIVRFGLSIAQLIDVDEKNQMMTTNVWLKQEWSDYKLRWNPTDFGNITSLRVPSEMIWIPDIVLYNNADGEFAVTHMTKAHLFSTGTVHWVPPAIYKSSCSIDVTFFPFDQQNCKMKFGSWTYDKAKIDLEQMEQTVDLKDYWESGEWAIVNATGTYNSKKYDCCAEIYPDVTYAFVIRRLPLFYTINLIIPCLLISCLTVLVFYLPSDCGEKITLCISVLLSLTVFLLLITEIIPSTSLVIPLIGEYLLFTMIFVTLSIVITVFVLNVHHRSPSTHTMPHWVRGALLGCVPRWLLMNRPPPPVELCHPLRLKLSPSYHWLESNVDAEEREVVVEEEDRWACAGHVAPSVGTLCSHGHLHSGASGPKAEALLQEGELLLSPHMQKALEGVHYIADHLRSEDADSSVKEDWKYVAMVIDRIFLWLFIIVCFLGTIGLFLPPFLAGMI
rat Monoamine Oxidase, MAO-B, Central (MAOBC), Maob (gene 25750), sequence (P19643 whole entry, looked up): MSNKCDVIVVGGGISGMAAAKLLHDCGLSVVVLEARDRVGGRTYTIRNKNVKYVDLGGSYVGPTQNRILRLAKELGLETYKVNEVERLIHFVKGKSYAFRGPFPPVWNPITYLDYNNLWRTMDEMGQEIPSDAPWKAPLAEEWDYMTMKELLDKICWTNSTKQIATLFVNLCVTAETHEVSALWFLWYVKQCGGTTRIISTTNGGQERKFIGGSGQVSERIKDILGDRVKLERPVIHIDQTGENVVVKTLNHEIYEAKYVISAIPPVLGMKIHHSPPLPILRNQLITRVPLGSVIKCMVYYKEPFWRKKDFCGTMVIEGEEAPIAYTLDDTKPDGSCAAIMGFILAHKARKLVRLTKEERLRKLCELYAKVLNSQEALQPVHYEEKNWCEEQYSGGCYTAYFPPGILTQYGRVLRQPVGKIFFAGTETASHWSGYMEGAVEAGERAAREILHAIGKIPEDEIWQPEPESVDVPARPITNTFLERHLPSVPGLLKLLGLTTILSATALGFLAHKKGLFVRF
bovine Gamma-Aminobutyric Acid Type A Receptor BDZ, alpha 1 site (GABARa1), GABRA1 (gene 780973), sequence (P08219 whole entry, looked up): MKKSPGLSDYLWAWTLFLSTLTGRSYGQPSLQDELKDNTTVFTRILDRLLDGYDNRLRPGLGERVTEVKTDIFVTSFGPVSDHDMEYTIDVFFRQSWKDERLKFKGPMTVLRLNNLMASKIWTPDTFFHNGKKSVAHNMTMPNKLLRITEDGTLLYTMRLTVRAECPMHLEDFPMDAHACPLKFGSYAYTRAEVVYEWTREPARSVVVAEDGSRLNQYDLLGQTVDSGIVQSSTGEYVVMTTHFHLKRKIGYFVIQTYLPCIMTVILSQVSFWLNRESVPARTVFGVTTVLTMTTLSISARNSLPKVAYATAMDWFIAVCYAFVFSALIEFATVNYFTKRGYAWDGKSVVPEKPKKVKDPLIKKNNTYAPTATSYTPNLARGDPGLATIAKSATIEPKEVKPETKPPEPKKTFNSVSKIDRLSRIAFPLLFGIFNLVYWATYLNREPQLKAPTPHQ
Bile acid receptor (Homo sapiens), sequence (Q96RI1 whole entry, looked up): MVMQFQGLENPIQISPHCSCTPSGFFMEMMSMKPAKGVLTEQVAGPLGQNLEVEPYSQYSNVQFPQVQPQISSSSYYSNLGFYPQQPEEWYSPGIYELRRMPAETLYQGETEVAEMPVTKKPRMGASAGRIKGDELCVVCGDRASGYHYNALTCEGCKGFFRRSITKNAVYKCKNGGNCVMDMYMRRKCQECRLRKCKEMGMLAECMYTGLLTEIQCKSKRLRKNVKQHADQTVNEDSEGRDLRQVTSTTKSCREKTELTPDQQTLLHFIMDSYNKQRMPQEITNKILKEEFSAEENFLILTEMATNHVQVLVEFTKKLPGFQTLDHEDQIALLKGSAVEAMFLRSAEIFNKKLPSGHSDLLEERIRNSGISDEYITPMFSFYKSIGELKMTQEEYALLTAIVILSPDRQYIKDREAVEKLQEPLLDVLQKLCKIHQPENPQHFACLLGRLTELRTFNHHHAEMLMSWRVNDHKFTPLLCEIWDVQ

For `FC(F)(F)C(F)(F)CNCC(F)(F)C(F)(F)F`, the compound was classed as inactive in assay [1] and in assay [2].
As for `O=S(=O)(OCC(F)F)C(F)(F)F`, the compound was called inactive in assay [1] and in [2].
Take `FC(F)=C(F)C(F)(F)C(F)(F)C(F)(F)C(F)(F)C(F)(F)C(F)(F)F`: the call in [1] and in [2] was inactive.
Turning to `O=C(CCCCCCCCc1cccnc1)N1CCC(C=C(c2ccccc2)c2ccccc2)CC1`, the result in [1], in assay [3] and in assay [4] was inactive.
For the compound `O=c1c(-c2ccc(O)cc2)coc2cc(O)ccc12`, the outcome in assay [1] and in assay [5] was inactive.
On to `CSc1ccc(O)cc1C`, for which, in [1], the compound was classed as inactive. The half-maximal activity concentration (AC50) in assay [6] is 15.7 µM (active).
With `NCCOCCOCCN`, the compound was classed as inactive in [1], in assay [7] and in assay [8].
In the case of `C=CC(=O)OCCN(CC)CC`, the result in assay [1] and in assay [6] was inactive.
`OCC(F)(F)C(F)(F)C(F)(F)C(F)(F)C(F)(F)C(F)(F)F`: the call in assay [1] and in assay [2] was inactive.
`FC(F)(F)C(F)(F)C(F)(F)CC1CO1` (stereo unspecified): the call in assay [1] and in assay [2] was inactive.
Turning to `COCCC(=O)OC`, the result in [1] and in assay [6] was inactive.
On to `C=CCc1cc(S(=O)(=O)c2ccc(O)c(CC=C)c2)ccc1O`, for which the outcome in assay [1] and in assay [5] was inactive.
For `c1ccc2c(c1)ccc1ccccc12`, the compound was called inactive in [1], in [9] and in assay [5].
With `C=CC(=O)OCC(F)(F)C(F)(F)C(F)(F)C(F)(F)C(F)(F)C(F)(F)C(F)(F)C(F)F`, the outcome in assay [1] and in [2] was inactive.
As to `CCC(=O)OC/C=C(\C)CCC=C(C)C`, the result in assay [1] and in [6] was inactive.
For `CCN(CC)c1ccc(C=O)c(O)c1`, the outcome in assay [1] and in assay [9] was inactive. Moreover, the AC50 in assay [6] was 17.5 µM (active).
For the compound `CCOc1ccc(NC(C)=O)cc1`, the result in [1] was inactive. Moreover, the AC50 in assay [6] was 21 µM (active).
Consider `Cc1cc(F)ccc1-c1cc(N2CC[C@@H](O)[C@H]2CO)ncc1N(C)C(=O)C(C)(C)c1cc(C(F)(F)F)cc(C(F)(F)F)c1`, for which the compound was called inactive in assay [1]. In assay [9], the AC50 was 11.7 µM (active).
As for `O=c1cc(-c2ccccc2)oc2cc(O)cc(O)c12`, the outcome in [1] and in [5] was inactive.
Regarding `COC(F)(C(F)F)C(F)(F)F` (stereo unspecified), the result in assay [1] and in assay [2] was inactive.
As to `O=C(O)C(F)(F)C(F)(F)C(F)(F)C(F)(F)C(F)(F)C(F)(F)C(F)(F)C(F)(F)Cl`, the compound was called inactive in [1]. Further, the AC50 in [2] was 39.3 µM (active).
With `COc1ccc(C(=O)c2ccccc2)c(O)c1`, the compound was called inactive in [1] and in [5].
With `CCSC(=O)N(CC(C)C)CC(C)C`, the compound was classed as inactive in assay [1] and in [10].
`FC(F)(F)COC(OCC(F)(F)F)OCC(F)(F)F`: the compound was called inactive in assay [1] and in assay [2].
Take `C=C1C[C@H]2[C@@H]3C=C(C)C4=CC(=O)CC[C@]4(C)[C@H]3CC[C@]2(C)[C@@]1(OC(C)=O)C(C)=O`: the compound was called inactive in assay [1] and in assay [5].
Turning to `OCC(F)(F)C(F)(F)C(F)(F)C(F)(F)C(F)(F)C(F)(F)C(F)(F)C(F)(F)C(F)(F)C(F)(F)C(F)(F)F`, the compound was called inactive in assay [1] and in assay [2].
For `Oc1ccc(/C=C/c2cc(O)cc(O)c2)cc1`, the result in [1] was inactive. In addition, the half-maximal activity concentration (AC50) in assay [9] was 21 µM (active).
In the case of `OCCCC(F)(F)C(F)(F)C(F)(F)F`, the compound was called inactive in assay [1] and in assay [2].
With `CC(C)OC(=O)C(C)(C)Oc1ccc(C(=O)c2ccc(Cl)cc2)cc1`, the compound was classed as inactive in assay [1]. Further, the concentration at half-maximal activity (AC50) in [11] was 25 µM (active).
Consider `C=CC(F)(F)C(F)(F)C(F)(F)C(F)(F)C(F)(F)C(F)(F)C(F)(F)C(F)(F)C=C`, for which the compound was classed as inactive in assay [1] and in assay [2].
In the case of `CCC(=C(c1ccc(O)cc1)c1ccc(OCCN(C)C)cc1)c1ccccc1`, the result in [1] and in assay [4] was inactive.
As for `O=C(O)C(F)(F)C(F)(F)OC(F)(F)F`, the call in [1] and in assay [2] was inactive.
`FC(F)(F)C(F)(F)C(F)(F)C(F)(F)C(F)(F)C(F)(F)C(F)(F)C(F)(F)CCS`: the call in assay [1] and in assay [2] was inactive.
On to `NC(=O)C(F)(F)C(F)(F)C(F)(F)C(F)(F)C(N)=O`, for which the call in assay [1] and in [2] was inactive.
Take `CNS(=O)(=O)C(F)(F)C(F)(F)C(F)(F)C(F)(F)C(F)(F)C(F)(F)C(F)(F)C(F)(F)F`: the call in [1] and in [2] was inactive.
Turning to `CCCCCCCCC(F)(F)C(F)(F)C(F)(F)C(F)(F)C(F)(F)C(F)(F)F`, the compound was classed as inactive in [1] and in assay [2].

For the origin of these results see PubChem BioAssay (EPA / NIEHS).
